Experimental data: the supplement of paper PMC7801607

Tests used:
CHO = assay: % viability of CHO cells (MTT); higher = less toxic; conditions: 48 h
In short: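 CHO cells were plated at 10^6 cells/well in 200 µL and allowed to attach overnight. Fresh medium with compound at 2 or 20 µM then replaced the old medium for 48 h. Percent viability, relative to untreated cells, came from a colorimetric tetrazolium (MTT) readout.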

HepG2-A16-CD81 = assay: % inhibition of HepG2 viability (CellTiter-Glo); higher = more toxic; conditions: 5 µM
[1] = tested on: Plasmodium falciparum NF54 stage IV/V gametocytes; assay: % inhibition of gametocyte viability (PrestoBlue); higher = more inhibition; conditions: 48 h
In short: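 In a single run, percent inhibition of gametocyte viability was calculated relative to vehicle and kill controls. The wells held 100 µL of Stage IV/V NF54 gametocytes at 2% gametocytaemia and 5% haematocrit, with compound at 1 or 5 µM. Plates stood at 37 °C in hypoxic conditions for 48 h. After that, 10 µL PrestoBlue was added for 2 h, and 70 µL of supernatant was transferred for fluorescence reading at 612 nm.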

[2] = tested on: Plasmodium falciparum NF54 asexual blood stage; assay: % inhibition of asexual blood stage proliferation (pLDH); higher = more inhibition; conditions: 72 h
In short: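 Percent inhibition of asexual proliferation, normalised to controls, was determined in a screen repeated on two separate occasions. Plasmodium falciparum NF54 ring-stage cultures (1% haematocrit, 2% parasitaemia) received compound at 2 or 20 µM and were incubated for 72 h at 37 °C under 4% CO2, 3% O2 and 93% N2. A colorimetric parasite lactate dehydrogenase readout at 620 nm gave survival.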

[3] = tested on: Plasmodium falciparum NF54 stage IV/V gametocytes; assay: % inhibition of gametocyte viability (ATP bioluminescence); higher = more inhibition; conditions: 24 h
In short: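 Enriched stage IV/V NF54 gametocytes were exposed to compound at 1 or 5 µM for 24 h at 37 °C in 96-well plates. Percent inhibition of gametocyte viability was derived from a bioluminescent ATP readout, normalised to controls within a single run.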

[4] = tested on: Plasmodium falciparum NF54 stage IV/V gametocytes; assay: % inhibition of gametocyte viability (luciferase reporter); higher = more inhibition; conditions: 48 h
In short: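 Stage IV/V gametocytes of the NF54-Pfs16-GFP-Luc line (2% gametocytaemia, 2% haematocrit) were exposed to compound at 1 or 5 µM. Incubation was 48 h at 37 °C, stationary and hypoxic. Luminescence was read on 30 µL lysate plus 30 µL Promega luciferin substrate on a GloMax-Multi+ reader with 10 s integration. Percent inhibition was normalised to DMSO and kill controls from a single run.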

[5] = tested on: Plasmodium berghei ANKA liver stage in HepG2-A16-CD81; assay: % inhibition of liver stage parasite viability (luciferase); higher = more inhibition; conditions: 5 µM; 48 h
Experimental: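 Single-concentration screen of the MMV Pandemic Response Box. P. falciparum NF54 asexual blood stages: pLDH assay, 72 h at 37 °C, 2 and 20 µM, n=2. Stage IV/V gametocytes (NF54): luciferase reporter (NF54-Pfs16-GFP-Luc, 48 h), ATP bioluminescence (24 h) and PrestoBlue (48 h) at 1 and 5 µM, n=1. P. berghei liver stage (luciferase in HepG2-A16-CD81, 48 h post infection) at 5 µM, n=4. All normalised to DMSO and kill controls as % inhibition.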
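For % inhibition of HepG2 viability (CellTiter-Glo) in this document: HepG2-A16-CD81 hepatoma cells plated as in the liver-stage assay but without sporozoites, with DMSO wells as negative and 25 µM puromycin as positive control.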

Structure (SMILES)	% viability of CHO cells (CHO; 2 µM)	% viability of CHO cells (CHO; 20 µM)	% inhibition of HepG2 viability (HepG2-A16-CD81)	% inhibition of gametocyte viability ([1]; 1 µM)	% inhibition of gametocyte viability ([1]; 5 µM)	% inhibition of asexual blood stage proliferation ([2]; 2 µM)	% inhibition of asexual blood stage proliferation ([2]; 20 µM)	% inhibition of gametocyte viability ([3]; 1 µM)	% inhibition of gametocyte viability ([3]; 5 µM)	% inhibition of gametocyte viability ([4]; 1 µM)	% inhibition of gametocyte viability ([4]; 5 µM)	% inhibition of liver stage parasite viability [5]
OC1O[C@H](CSc2ccc(F)cc2)[C@@H](O)[C@H]1O (some centres undefined)	84.4%	-2.31%	-4.06%	< 0%	18.7%	91.2%	90.9%	< 0%	< 0%	< 0%	0.415%	31.6%
CC(C)Nc1ncnc2c1cnn2-c1ccc(Cl)cc1	89.8%	122%	13.3%	17.9%	15.6%	18.3%	69.3%	< 0%	< 0%	< 0%	62.4%	43.2%
CC(C)/N=c1\cc2n(-c3ccc(Cl)cc3)c3ccccc3nc-2cc1Nc1ccc(Cl)cc1	96.5%	98.2%	18.3%	< 0%	< 0%	82.2%	88.9%	< 0%	< 0%	< 0%	16%	59.4%
O=[N+]([O-])c1cn(Cc2nc(O)nc(O)c2Br)cn1	95.9%	109%	-3.1%	9.08%	21.3%	38.7%	55.8%	0.137%	< 0%	< 0%	4.07%	19.1%
CCN(CC)CCCC(C)Nc1ccnc2cc(Cl)ccc12 (centres undefined)	95.9%	76.9%	8.97%	16.9%	6%	85.8%	99.8%	< 0%	< 0%	29.7%	5.51%	14.3%
CC(C)n1cnc2c(NCc3ccccc3)nc(NCc3ccccc3)nc21	104%	58.3%	7.56%	< 0%	< 0%	45.5%	60.5%	< 0%	< 0%	< 0%	< 0%	17.1%
Nc1nc2c(Cc3cccnc3)c[nH]c2c(=O)[nH]1	97.2%	113%	-4.71%	26.1%	24.3%	2.83%	19.8%	< 0%	< 0%	< 0%	< 0%	27.7%
OC[C@@H]1CC[C@H](n2cnc3c(O)ncnc32)O1	119%	114%	-1.26%	1.35%	4.95%	47.1%	26.7%	< 0%	< 0%	0.0967%	< 0%	18.8%
OCCCCn1cnc2c(O)nc(NCc3ccc(Cl)c(Cl)c3)nc21	95.4%	106%	5.96%	< 0%	< 0%	18.9%	91.1%	< 0%	< 0%	< 0%	< 0%	7.89%
c1cc(CN2CCCNCCNCCCNCC2)ccc1CN1CCCNCCNCCCNCC1	104%	109%	-0.261%	7.81%	31%	16.7%	34.9%	6.22%	< 0%	< 0%	< 0%	1.46%
O=C(NCc1ccc(F)cc1)c1c(O)c2ncccc2[nH]c1=O	121%	91.5%	5.33%	< 0%	20.1%	54.8%	31.4%	3.16%	< 0%	5.58%	< 0%	14%
C[C@@H]1O[C@@H]1P(=O)(O)O	107%	72.6%	-3.69%	< 0%	36.1%	-0.28%	11.5%	< 0%	< 0%	< 0%	4.89%	-6.92%
CONC(=N)c1ccc(-c2ccc(-c3ccc(C(=N)NOC)cc3)o2)cc1	111%	121%	2.49%	11.8%	9.28%	-3.01%	1.5%	0.615%	< 0%	< 0%	< 0%	4.65%
O=C1NC(=O)C(Br)=C1Br	118%	103%	5.44%	13.6%	< 0%	42.2%	102%	0.158%	< 0%	< 0%	11.4%	35.8%
NC(=O)c1ccc(I)c([N+](=O)[O-])c1	110%	112%	14.3%	17.8%	30.4%	1.16%	51.2%	< 0%	< 0%	0.24%	< 0%	20.9%
Oc1ccc2[nH]c(-c3ccccc3)nc2c1	107%	93%	12.1%	10.1%	13.2%	29.1%	62.2%	< 0%	< 0%	< 0%	< 0%	-35.4%
COc1cc(NC(=O)CN2C(=O)NC(c3ccccc3)(c3ccccc3)C2=O)cc(OC)c1	91.4%	102%	-3.2%	< 0%	28.9%	-4.55%	7.51%	< 0%	< 0%	< 0%	8.59%	9.85%
CC(=O)N[C@H](C)C(=O)N[C@H](Cc1ccccc1)C(=O)O	91.7%	87.7%	8.11%	< 0%	-0.199%	24.6%	81.8%	< 0%	< 0%	17.2%	< 0%	0.6%
OB1OCc2c1ccc(Cl)c2F	95.7%	101%	-0.44%	8.58%	< 0%	0.633%	36.7%	< 0%	< 0%	< 0%	< 0%	7.88%
COc1ccc(C[C@@H](C)[C@@H](C)Cc2ccc(OC)c(OC)c2)cc1OC	81.9%	77.7%	5.15%	10.5%	23.6%	13.7%	63%	< 0%	< 0%	< 0%	< 0%	4.88%
CC(C)(C)OC(=O)NCc1ccc(C(=O)N[C@H]2CCOC2=O)cc1	96.9%	115%	14.5%	5.05%	< 0%	18.3%	17.2%	< 0%	< 0%	< 0%	< 0%	39.8%
CN1CCN(Cc2ccc(-c3cnc4[nH]cc(-c5ccc6[nH]ccc6c5)c4c3)cc2)CC1	68%	26.3%	21.4%	10%	< 0%	66%	66.9%	11%	65.5%	< 0%	< 0%	33.2%
